According to the supplement of paper PMC6555819:

What was measured:
Test in all cases: PBM binding z-score (relative to random genomic background probes); higher = stronger binding; sequences stand for … in GC…GCGATTGACAGCGTAGAATGAAGG
[1] = tested on: RARb homodimer (NR concentration 270 nM)
Procedure, shortened: (§1)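 The probes on custom Agilent 4×180K protein-binding microarrays were double-stranded, with 34-nt variable regions bearing direct-repeat seeds, single-nucleotide variants, half-site ablations and random human genomic background sequences. Incubation lasted 1 h with ligand-free nuclear receptor dimers in PBS pH 7.4, 2% milk, 0.02% Triton X-100, 1 mM DTT, 0.2 mg/mL BSA and 0.4 mg/ml salmon testes DNA. Antibodies against each partner (one per run) detected bound dimers, and fluorescence scans were regression-normalized. Binding z-scores take the random background probes as reference.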

[2] = tested on: RARg:RXRa (NR concentration 270 nM, RXRa partner concentration 90 nM)
Procedure, shortened: as §1

[3] = tested on: RARg homodimer (NR concentration 270 nM)
Procedure, shortened: as §1

[4] = tested on: RXRa DBDmut IVT, anti-RXR (DBD mutation: RXRa K156A/R161A, NR concentration 90 nM)
Procedure, shortened: as §1

[5] = tested on: RXRa homodimer (NR concentration 180 nM)
Procedure, shortened: as §1

[6] = tested on: THRa:RXRa (NR concentration 90 nM, RXRa partner concentration 90 nM)
Procedure, shortened: as §1

[7] = tested on: THRa homodimer (NR concentration 90 nM)
Procedure, shortened: as §1

[8] = tested on: VDR:RXRa (NR concentration 270 nM, RXRa partner concentration 90 nM)
Procedure, shortened: as §1

[9] = tested on: VDR homodimer (NR concentration 270 nM)
Procedure, shortened: as §1

TCTATTAGTTTATTAGGGCAACCGAAACAGCGGA
PBM binding z-score [1]: 1.56 | PBM binding z-score [2]: 1.15 | PBM binding z-score [3]: 1.09 | PBM binding z-score [4]: 1.92 | PBM binding z-score [5]: 0.82 | PBM binding z-score [6]: 1.54 | PBM binding z-score [7]: 1.62 | PBM binding z-score [8]: 1.03 | PBM binding z-score [9]: 1.29

CCTAACAGGCCAATCTGGGTCACTCAAGGCTTGA
PBM binding z-score [1]: 2.38 | PBM binding z-score [2]: 1.47 | PBM binding z-score [3]: 1.75 | PBM binding z-score [4]: 0.498 | PBM binding z-score [5]: 0.758 | PBM binding z-score [6]: 3.85 | PBM binding z-score [7]: 0.717 | PBM binding z-score [8]: 1.04 | PBM binding z-score [9]: 0.191

TCTTATAGGTAAAAGGTGAAAGTCGGTGTGGTAA
PBM binding z-score [1]: 1.91 | PBM binding z-score [2]: 2.24 | PBM binding z-score [3]: 0.977 | PBM binding z-score [4]: 1.69 | PBM binding z-score [5]: 3.2 | PBM binding z-score [6]: 1.8 | PBM binding z-score [7]: 0.525 | PBM binding z-score [8]: 1.66 | PBM binding z-score [9]: 0.326

CGCCAAAGTTCAAGGTAACGTAACAGAAAGCAGC
PBM binding z-score [1]: 4.05 | PBM binding z-score [2]: 5.2 | PBM binding z-score [3]: 5.94 | PBM binding z-score [4]: 4.68 | PBM binding z-score [5]: 4.57 | PBM binding z-score [6]: 2.96 | PBM binding z-score [7]: 1.28 | PBM binding z-score [8]: 3.76 | PBM binding z-score [9]: 3.03

ATTCAAAGTTCACTAGGTAACGTAAGATTCAGCT
PBM binding z-score [1]: 3.66 | PBM binding z-score [2]: 4.48 | PBM binding z-score [3]: 5.35 | PBM binding z-score [4]: 4.38 | PBM binding z-score [5]: 3.58 | PBM binding z-score [6]: 2.03 | PBM binding z-score [7]: 0.474 | PBM binding z-score [8]: 3.43 | PBM binding z-score [9]: 4.11

CCTACTGGGACAAAAAGGTCATTGATGCCGATAA
PBM binding z-score [1]: 4.37 | PBM binding z-score [2]: 4.68 | PBM binding z-score [3]: 4.48 | PBM binding z-score [4]: 1.21 | PBM binding z-score [5]: 5.22 | PBM binding z-score [6]: 3.31 | PBM binding z-score [7]: 0.878 | PBM binding z-score [8]: 4.78 | PBM binding z-score [9]: 3.69

ACTAGCAGGCCAAGTCTGGGTCACTCAAACAAAG
PBM binding z-score [1]: 2.36 | PBM binding z-score [2]: 2.25 | PBM binding z-score [3]: 1.48 | PBM binding z-score [4]: -0.171 | PBM binding z-score [5]: 0.902 | PBM binding z-score [6]: 2.35 | PBM binding z-score [7]: 0.768 | PBM binding z-score [8]: 0.77 | PBM binding z-score [9]: 0.0682

CCTTACGGGTCACCGACAGGTTATAGCATTTGGA
PBM binding z-score [1]: 3.79 | PBM binding z-score [2]: 6.61 | PBM binding z-score [3]: 5.55 | PBM binding z-score [4]: 1.12 | PBM binding z-score [5]: 6.11 | PBM binding z-score [6]: 3.23 | PBM binding z-score [7]: 0.772 | PBM binding z-score [8]: 4.44 | PBM binding z-score [9]: 1.09

CCAGACAGGTGAAAGGGAACTCAGTCTGGTACGC
PBM binding z-score [1]: 0.101 | PBM binding z-score [2]: 0.15 | PBM binding z-score [3]: 0.299 | PBM binding z-score [4]: -0.242 | PBM binding z-score [5]: 0.59 | PBM binding z-score [6]: 0.0918 | PBM binding z-score [7]: -0.374 | PBM binding z-score [8]: -0.152 | PBM binding z-score [9]: 0.0555

GCGGCTGGGGCAAAGCAGGTTACCATAAGGTTGG
PBM binding z-score [1]: 1.19 | PBM binding z-score [2]: 0.368 | PBM binding z-score [3]: 0.921 | PBM binding z-score [4]: -0.596 | PBM binding z-score [5]: 0.116 | PBM binding z-score [6]: 3.18 | PBM binding z-score [7]: 0.108 | PBM binding z-score [8]: 0.192 | PBM binding z-score [9]: -0.402

TCATACAGGTAAATGCTAGGTGAAAGTCCGATCT
PBM binding z-score [1]: 0.654 | PBM binding z-score [2]: 0.462 | PBM binding z-score [3]: 0.278 | PBM binding z-score [4]: 1.48 | PBM binding z-score [5]: 0.593 | PBM binding z-score [6]: 1.47 | PBM binding z-score [7]: 0.878 | PBM binding z-score [8]: 0.69 | PBM binding z-score [9]: 0.146

AGAACGAGGGCACGCTGAGTTTATAGCAGAGTAG
PBM binding z-score [1]: 1.45 | PBM binding z-score [2]: 2.31 | PBM binding z-score [3]: 2.32 | PBM binding z-score [4]: 2.18 | PBM binding z-score [5]: 1.5 | PBM binding z-score [6]: 2.15 | PBM binding z-score [7]: -0.111 | PBM binding z-score [8]: 3.94 | PBM binding z-score [9]: 4.06

TAGCCTAGGTCATACGGGCCAGTATAGTGTCGGC
PBM binding z-score [1]: 2.87 | PBM binding z-score [2]: 3.74 | PBM binding z-score [3]: 4.43 | PBM binding z-score [4]: 0.941 | PBM binding z-score [5]: 3.22 | PBM binding z-score [6]: 2.92 | PBM binding z-score [7]: 0.814 | PBM binding z-score [8]: 3.08 | PBM binding z-score [9]: 0.783

TCTAGCAGCCCAGAGGGTCACTCAAGAGGTACGG
PBM binding z-score [1]: 2.38 | PBM binding z-score [2]: 2.16 | PBM binding z-score [3]: 1.8 | PBM binding z-score [4]: -0.186 | PBM binding z-score [5]: 2.23 | PBM binding z-score [6]: 1.63 | PBM binding z-score [7]: -0.455 | PBM binding z-score [8]: 1.1 | PBM binding z-score [9]: 0.294

GCTTACGGGTCATAGGTTATAGCATGAATAGAAT
PBM binding z-score [1]: 2.49 | PBM binding z-score [2]: 4.99 | PBM binding z-score [3]: 3.83 | PBM binding z-score [4]: 2.34 | PBM binding z-score [5]: 6.22 | PBM binding z-score [6]: 2.9 | PBM binding z-score [7]: 0.18 | PBM binding z-score [8]: 3.91 | PBM binding z-score [9]: 0.952

GCTCGGAGGACAAGGACAGAGCTTTGTCCGTAGA
PBM binding z-score [1]: 0.139 | PBM binding z-score [2]: -0.0807 | PBM binding z-score [3]: 0.418 | PBM binding z-score [4]: -0.45 | PBM binding z-score [5]: -0.592 | PBM binding z-score [6]: 1.31 | PBM binding z-score [7]: 0.61 | PBM binding z-score [8]: -0.798 | PBM binding z-score [9]: -0.639

GCTTACGTGTCAAAGGTTATAGCATGAATAGAAT
PBM binding z-score [1]: 1.28 | PBM binding z-score [2]: 3.21 | PBM binding z-score [3]: 1.5 | PBM binding z-score [4]: 0.885 | PBM binding z-score [5]: 4.41 | PBM binding z-score [6]: 1.81 | PBM binding z-score [7]: -0.725 | PBM binding z-score [8]: 2.29 | PBM binding z-score [9]: -0.00185

CGAACTAGGTCATTGACAGGACGGTGAATAGTAA
PBM binding z-score [1]: 2.33 | PBM binding z-score [2]: 4.09 | PBM binding z-score [3]: 4.33 | PBM binding z-score [4]: 2.13 | PBM binding z-score [5]: 2.59 | PBM binding z-score [6]: 2.58 | PBM binding z-score [7]: 0.313 | PBM binding z-score [8]: 1.62 | PBM binding z-score [9]: 0.872

TTACCAAGGTGAATGTCGTTGATCCCTCTGTAGA
PBM binding z-score [1]: 0.851 | PBM binding z-score [2]: 0.459 | PBM binding z-score [3]: 0.367 | PBM binding z-score [4]: 0.1 | PBM binding z-score [5]: 0.711 | PBM binding z-score [6]: 1.82 | PBM binding z-score [7]: 0.923 | PBM binding z-score [8]: 0.328 | PBM binding z-score [9]: -0.448

CCGAGTAGGTTATGGGTCATTCAGGCAACGGTGA
PBM binding z-score [1]: 2.66 | PBM binding z-score [2]: 2.52 | PBM binding z-score [3]: 2.15 | PBM binding z-score [4]: 0.565 | PBM binding z-score [5]: 3.06 | PBM binding z-score [6]: 2.29 | PBM binding z-score [7]: 0.87 | PBM binding z-score [8]: 2.67 | PBM binding z-score [9]: 1.42

AGAATGAGGTTACGATCAGGGAAACAGAATACAT
PBM binding z-score [1]: 1.15 | PBM binding z-score [2]: 2.31 | PBM binding z-score [3]: 1.83 | PBM binding z-score [4]: 0.839 | PBM binding z-score [5]: 2.77 | PBM binding z-score [6]: 2.99 | PBM binding z-score [7]: 0.967 | PBM binding z-score [8]: 1.43 | PBM binding z-score [9]: 0.356

CCTTACTGGTCAAGGTTATAGCACGGGTGGTACG
PBM binding z-score [1]: 1.78 | PBM binding z-score [2]: 1.43 | PBM binding z-score [3]: 1.55 | PBM binding z-score [4]: -0.171 | PBM binding z-score [5]: 1.37 | PBM binding z-score [6]: 1.52 | PBM binding z-score [7]: 1.09 | PBM binding z-score [8]: 0.737 | PBM binding z-score [9]: 0.749

CCTGCTAGGTCATGGTGAGCTAATCTACAGTATG
PBM binding z-score [1]: 2.8 | PBM binding z-score [2]: 3.83 | PBM binding z-score [3]: 4.17 | PBM binding z-score [4]: 1.72 | PBM binding z-score [5]: 2.52 | PBM binding z-score [6]: 2.82 | PBM binding z-score [7]: 0.878 | PBM binding z-score [8]: 1.37 | PBM binding z-score [9]: -0.0752

ATACCAACGTGATCGTGAGGTCGTTGATACTAAC
PBM binding z-score [1]: 0.904 | PBM binding z-score [2]: 0.317 | PBM binding z-score [3]: 0.269 | PBM binding z-score [4]: 0.532 | PBM binding z-score [5]: 0.915 | PBM binding z-score [6]: 2.36 | PBM binding z-score [7]: 1.73 | PBM binding z-score [8]: 1.8 | PBM binding z-score [9]: 2.32

CCTAGCAGGCCAATCAGGGTCACTCAAGGCTTGA
PBM binding z-score [1]: 3.13 | PBM binding z-score [2]: 2.79 | PBM binding z-score [3]: 2.02 | PBM binding z-score [4]: 0.629 | PBM binding z-score [5]: 3.31 | PBM binding z-score [6]: 4.68 | PBM binding z-score [7]: 1.15 | PBM binding z-score [8]: 3.66 | PBM binding z-score [9]: 1.77

AGAACGAGGGCAATGAGTTGATAGTACGGGTGGC
PBM binding z-score [1]: 1.2 | PBM binding z-score [2]: 1.3 | PBM binding z-score [3]: 1.61 | PBM binding z-score [4]: 2.24 | PBM binding z-score [5]: 0.933 | PBM binding z-score [6]: 0.88 | PBM binding z-score [7]: -0.483 | PBM binding z-score [8]: 5.53 | PBM binding z-score [9]: 3.56
